Only some compounds are listed: those with a hit (about 1% of all), similar ones and a draw of the others.
RN4220 kill – kills Staphylococcus aureus RN4220; S. aureus RN4220 growth, OD600, 16 h; inhibition, % (no concentration beside the values); 330,000 tested, 0.33% active; in the data active = inhibition above about 85%
Sa ugtP lethal – kills S. aureus RN4220 lacking UgtP | growth inhibition, % (no concentration beside the values) | 330,000 tested, 0.54% active | S. aureus RN4220 ugtP deletion, OD600 growth, 16 h; in the data active = growth inhibition above about 68%
PriA SSB inh – K. pneumoniae PriA-SSBct interaction inhibition | AID 1272365 | inhibition, % at 33 µM | AlphaScreen SSBct-PriA binding, biotinylated peptide | 430,000 tested, 0.6% active; in the data active = inhibition mostly above about 37%, no sharp cut-off; inactive = mostly below about 20%
Of the large screens only hits and unclear results are named; the others gave an inactive call; ! = not active in a repeat.

O=C(Nc1ccccc1)N1CCC(N2CCC[C@@H]2COCc2ccccc2)CC1	none (no result: RN4220 kill, Sa ugtP lethal)
CCc1nnc(NC(=O)c2nn(-c3ccccc3)nc2C)s1	none
Cc1c(C(=O)N2CCCc3ccccc32)nnn1-c1ccc2noc(-c3ccc(Cl)cc3)c2c1	none (no result: RN4220 kill, Sa ugtP lethal)
CNC(=O)Cc1csc(NC(=O)Cc2noc3ccccc23)n1	none (no result: RN4220 kill, Sa ugtP lethal)
CN(C)S(=O)(=O)c1ccc(C(=O)NNc2nc3c(F)cccc3s2)cc1	none (no result: RN4220 kill, Sa ugtP lethal)
Cc1onc(-c2ccccc2Cl)c1C(=O)Nc1nnc(-c2cccs2)o1	PriA SSB inh 38 (no result: RN4220 kill, Sa ugtP lethal)
CC(OC(=O)CCC1CCCC1)C(=O)Nc1ccccc1[N+](=O)[O-] (stereo not drawn)	PriA SSB inh 43
COC(=O)c1ccccc1C(=O)N1CCC(CSc2ccc(OC)cc2)CC1	none (no result: RN4220 kill, Sa ugtP lethal)
O=C(N[C@H](CO)[C@H](O)c1ccc([N+](=O)[O-])cc1)C(Cl)Cl	RN4220 kill 97.6, Sa ugtP lethal 98.3
COc1ccc(NC(=O)c2cc(N3CCCC3)ncn2)cc1Cl	none (no result: RN4220 kill, Sa ugtP lethal)
COc1ccc(NC(=O)N2CCc3c(c(=O)c4cc(F)ccc4n3C)C2)c(OC)c1	none (no result: RN4220 kill, Sa ugtP lethal)
CCOC(=O)c1sc(NC(=S)NC(=O)c2ccccc2)c(C(=O)OCC)c1C	PriA SSB inh 81.6!
C=CCn1c(SCc2csc(-c3ccc(C)cc3)n2)nnc1-c1ccccc1OC	Sa ugtP lethal 90.1
CCOc1ccc(S(=O)(=O)N(CCc2cccs2)C2CC2)cc1C	none (no result: RN4220 kill, Sa ugtP lethal)
Cc1ccc(S(=O)(=O)N2CCC(Cc3ccc(Br)cc3)(C(=O)O)CC2)cc1	none (no result: RN4220 kill, Sa ugtP lethal)
O=c1[nH]c(NCCO)nc2c1C1(CCCC1)Cc1ccccc1-2	none
COC(=O)C1=C(C(=O)OC)SC2(S1)C(C(=O)OC)=C(C(=O)OC)SC1=C2c2cc(C)cc(C)c2NC1(C)C	none
Cn1cc(CC(=O)NCC2CCCN2c2nc3ccccc3o2)c2ccccc21 (stereo not drawn)	none (no result: RN4220 kill, Sa ugtP lethal)
CCOc1ccc(S(=O)(=O)NCc2ccc([C@@H](O)c3ccsc3)s2)cc1F	none (no result: RN4220 kill, Sa ugtP lethal)
O=C(O)c1cn(-c2ccc(N3CCCC3)c(F)c2)c2c(F)c(F)c(F)cc2c1=O	Sa ugtP lethal 100.3
Cc1ccc(S(=O)(=O)CCCC(=O)Nc2sccc2C#N)cc1	none (no result: RN4220 kill, Sa ugtP lethal)
CC1(C)COc2ccc(NC(=O)c3ccco3)cc2NC1=O	none (no result: RN4220 kill, Sa ugtP lethal)
CCOC(=O)c1cnc(-n2[nH]c(C)cc2=O)[nH]c1=O	PriA SSB inh 93.3
O=C(CSC1CCCC1)NCc1cncc(-c2cccs2)c1	none (no result: RN4220 kill, Sa ugtP lethal)
O=C(Nc1nnc(-c2ccccc2Cl)o1)C1CC(=O)N(c2ccccc2)C1 (stereo not drawn)	PriA SSB inh 46.0 (no result: RN4220 kill, Sa ugtP lethal)
O=C(NN=Cc1ccc([N+](=O)[O-])o1)c1ccc2c(c1)OCO2	RN4220 kill 87.7, Sa ugtP lethal 97.7
CC(N)(CCP(=O)(O)O)C(=O)O (stereo not drawn)	none (no result: RN4220 kill, Sa ugtP lethal)
Cc1ccc(S(=O)(=O)NCC(c2ccsc2)N2CCOCC2)s1 (stereo not drawn)	none (no result: RN4220 kill, Sa ugtP lethal)
O=C(CC1CCCCN1S(=O)(=O)c1ccccc1)NCc1ccco1 (stereo not drawn)	none (no result: RN4220 kill, Sa ugtP lethal)
CC(=O)N1CCCC1CO (stereo not drawn)	none (no result: RN4220 kill, Sa ugtP lethal)
CC(=O)Nc1ccc2[nH]c3ccccc3c2c1	none
O=C(CCCSc1nnc2c(n1)[nH]c1ccccc12)NC1CCCCC1	none (no result: RN4220 kill, Sa ugtP lethal)
CCOc1ccc(-c2cc(C(=O)N3CCN(c4ccc(OC)cc4)CC3)no2)cc1	none (no result: RN4220 kill, Sa ugtP lethal)
FC(F)Sc1ccc(NC(=S)NCc2ccccc2)cc1	none
O=C1NCCN1C(=O)Nc1ccc2c(c1)N(C(=O)c1ccccc1)CCC2	none (no result: RN4220 kill, Sa ugtP lethal)
Cc1ccc2c(c1)c(-c1ccccc1)c(-c1ccccc1)n2CC(O)CNC1CCCC1 (stereo not drawn)	PriA SSB inh 61.0 (no result: RN4220 kill, Sa ugtP lethal)
Cc1nc(S(=O)(=O)NCc2cccnc2-c2ccsc2)cn1C	none (no result: RN4220 kill, Sa ugtP lethal)
CCN(CC)c1ccc(C=NNC(=O)Cc2nnc(NC(=O)Nc3ccccc3)s2)cc1	none (no result: RN4220 kill, Sa ugtP lethal)
C=CCNc1oc(Cc2cccc3ccccc23)nc1C#N	none
COc1ccc(OC)c(-c2cc(C(=O)NCCn3ccnc3-c3ncccn3)n(C)n2)c1	none (no result: RN4220 kill, Sa ugtP lethal)
CC1CCN(c2oc(Cc3cccc4ccccc34)nc2C#N)CC1	PriA SSB inh 56.0
CCc1cccc2sc(N3CCN(C(=O)c4ccc([N+](=O)[O-])o4)CC3)nc12	RN4220 kill 99.7, Sa ugtP lethal 99.0
Cc1ccc(Cl)c(OC(=O)c2ccc(N3CCOCC3)c([N+](=O)[O-])c2)c1	PriA SSB inh 45.2
O=C(NCC(c1cccs1)N1CCc2ccccc21)c1ccc2c(c1)OCO2 (stereo not drawn)	PriA SSB inh 39 (no result: RN4220 kill, Sa ugtP lethal)
CCOC(=O)CNC(=O)CN1CCC(COCc2ccccc2)CC1	none (no result: RN4220 kill, Sa ugtP lethal)
CN(Cc1ccccc1)C(=O)c1csc2nc(-c3ccc(F)cc3)cn12	none (no result: RN4220 kill, Sa ugtP lethal)
O=C(NC(c1ccccc1)c1ccccc1)C(c1ccccc1)n1cccc1 (stereo not drawn)	none (no result: RN4220 kill, Sa ugtP lethal)
N#Cc1ccccc1NC(=O)c1ccc(-n2ccnc2)nn1	none (no result: RN4220 kill, Sa ugtP lethal)
CCC(Sc1ccc(C)cc1)C(=O)Nc1nnc(-c2ccccc2OC)s1 (stereo not drawn)	none (no result: RN4220 kill, Sa ugtP lethal)
CC(=O)N1CCN(CC(=O)Nc2cc(Cl)ccc2C)CC1	none (no result: RN4220 kill, Sa ugtP lethal)
CCCn1nc([N+](=O)[O-])c(C(C#N)c2nc3ccccc3s2)c(Cl)c1=O (stereo not drawn)	PriA SSB inh 55.0
O=C(CSc1nccn1-c1ccc(Cl)cc1)N1CCCc2ccccc21	PriA SSB inh 55.8
C/C=C/c1ccc(OC[C@@H](O)CN2CCN(c3cccc(C(F)(F)F)c3)CC2)c(OC)c1	none (no result: RN4220 kill, Sa ugtP lethal)
COc1ccc(OCc2ccc(-c3nc(C#N)c(N4CCC(C(N)=O)CC4)o3)o2)cc1	PriA SSB inh 37.0 (no result: RN4220 kill, Sa ugtP lethal)
Oc1ccc(C=NNc2ccccn2)c(O)c1	PriA SSB inh 94.7 (no result: RN4220 kill, Sa ugtP lethal)
O=C(CCN1C(=O)/C(=C/c2ccccc2Cl)SC1=S)NC1=NCCS1	Sa ugtP lethal 86.7
COc1cccc(Nc2nc(-c3ccccc3)nc3ccccc23)c1	Sa ugtP lethal 90.6
CCCCCCCC(=O)N/N=C/c1ccc(Sc2cccc3cccnc23)o1	PriA SSB inh active (no result: RN4220 kill, Sa ugtP lethal)
CSc1cccc(-n2nnc(C(=O)OCc3ccc(Cl)cc3)c2C)c1	none (no result: RN4220 kill, Sa ugtP lethal)
CN1CCc2cc(C(CNC(=O)NC(C)(C)C)N3CCCCC3)ccc21 (stereo not drawn)	none (no result: RN4220 kill, Sa ugtP lethal)
O=C(Nc1cccc(Cl)c1Cl)c1ccc(=O)n(Cc2ccccc2)c1	none (no result: RN4220 kill, Sa ugtP lethal)
CCCN1CCCc2cc(CCNC(=O)c3cccc(OC)c3)ccc21	PriA SSB inh 61 (no result: RN4220 kill, Sa ugtP lethal)
Cc1csc(NC(=O)Nc2cn(C)c3ccccc23)n1	none (no result: RN4220 kill, Sa ugtP lethal)
CCC(C)Sc1cc(-c2nc3ccc(C)cn3c2NCc2ccccc2)ccc1OC (stereo not drawn)	PriA SSB inh 38.8
Oc1c(C2=NCCNC(C(F)(F)F)=C2)ccc2ccccc12	PriA SSB inh 45.4
O=C(CCCSc1ccc(NC(=O)c2ccc(F)cc2)nn1)NCc1cccnc1	none (no result: RN4220 kill, Sa ugtP lethal)
O=C1CCCN1c1ccc(CSc2ccc(-c3ccccc3Cl)nn2)cc1	none (no result: RN4220 kill, Sa ugtP lethal)
COc1ccc(-c2cnc(SCCNC(=O)c3ccccc3Br)[nH]2)cc1	none (no result: RN4220 kill, Sa ugtP lethal)
CCOC(=O)c1nnn(-c2ccccc2OC)c1C(=O)OCC	none (no result: RN4220 kill, Sa ugtP lethal)
C/C(=N/NC(=S)NCc1ccco1)c1ccco1	PriA SSB inh 43 (no result: RN4220 kill, Sa ugtP lethal)
CNc1ccc2oc(CC3O[C@@]4(CCC3C)OC(C(C)C(=O)c3ccc[nH]3)C(C)CC4C)nc2c1C(=O)O (stereo partly drawn)	RN4220 kill 96.4, Sa ugtP lethal 99.5 (no result: PriA SSB inh)
Cc1cn2nc(C(=O)N3CCN(C(=O)C4COc5ccccc5O4)CC3)cc2c(=O)[nH]1 (stereo not drawn)	none (no result: RN4220 kill, Sa ugtP lethal)
O=c1[nH]c(=S)n(C2CC2)c(O)c1C=NNc1cccc2ccccc12	none (no result: RN4220 kill, Sa ugtP lethal)
CCSc1nnc(NC(=O)c2ccc(Br)s2)s1	none
O=[N+]([O-])c1ccccc1Nc1ccccc1	PriA SSB inh 69.9
O=C(CSCc1ccccc1)NCCc1csc(-n2cccn2)n1	none (no result: RN4220 kill, Sa ugtP lethal)
c1ccc(CCSc2nccn2-c2ccccc2)cc1	PriA SSB inh 61.7
NC(=O)c1cc([C@@H]2CCCCN2C(=O)Cc2cccs2)[nH]n1	none (no result: RN4220 kill, Sa ugtP lethal)
O=C(Nc1ccccc1C(=O)Nc1nnc(C(F)(F)F)s1)c1ccccc1Cl	RN4220 kill 88.0, Sa ugtP lethal 89.8

Compound activity from PubChem BioAssay.
